The entries come from a sample that favours hits as a whole.
Pf Dd2 inh – blocks in vitro growth of P. falciparum Dd2; 120,000 tested, 4.3% active; Potency, µM (highest dose often 28.9 µM), without a hit: at the highest dose activity, negative = inhibition, most hits filed as inhibitors; P. falciparum Dd2 growth, SYBR Green, 72 h; active = well fitted inhibition curve with a large enough effect;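 also: plate controls were DMSO vehicle for no effect and reference drug for full effect; nearly all actives have a fitted effect of over 65% in size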
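Infected erythrocytes (Dd2, 0.3% parasitemia, 2.5% hematocrit final) are added to compound in RPMI-1640/Albumax II medium, grown 72 h at 37C in low oxygen, then lysed with saponin/Triton-X containing SYBR Green and read by fluorescence.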
Numbers without * were called inactive; i = inactive; [ ] = dose if it differs, or a comment. Potency is read from the fitted curve at half-maximal effect.

SMILES | Pf Dd2 inh
C[S+](=O)([O-])N1Cc2ccccc2CC2(CCCN(Cc3ccccn3)C2)C1 (stereo unspecified) | -29%
CC(=O)N1Cc2ccccc2CC2(CCN(Cc3cccnc3)C2)C1 (stereo unspecified) | -12%
CCc1cc(N2CCC(Oc3ccccc3OC)(C(=O)O)CC2)nc(C)n1 | i
COC(=O)c1c(-c2ccc(Cl)cc2)noc1N1CCN(c2cccc(C(F)(F)F)c2)CC1 | 7.1µM*
CC(C)NC(=O)N1CCC2(CC1)CN(C(=O)c1ccc3[nH]ccc3c1)Cc1ccccc1O2 | 13µM*
COCCN1C(=O)[C@H]2CN(Cc3ccc(OC)cc3OC)C[C@H]2C1=O | i
O=C1NCCCCCCN(Cc2ccncc2)[C@@H]2CN(C(=O)c3ccco3)CC[C@@H]12 | -7%
Cc1ccc(NC(=O)N2CCCCCCNC(=O)CC2c2ccccc2)cc1C (stereo unspecified) | -6%
COc1ccc(-c2nc(C(C)C)nc3c2CCN(C(=O)Nc2ccccc2)CC3)cc1 | 5µM*
Cc1cc(C2CC(C(=O)NCc3ccco3)CN(C(=O)c3ccccc3)C2)ccc1F (stereo unspecified) | -5%
CC(C)C[C@@H]1N[C@H](C(=O)NC2CCC2)Cc2cn(CC3CC3)c3cccc1c23 | 14µM*
O=C(NCc1ccccc1)N1CCN2C(=O)N(C3CCOCC3)C[C@H]2C1 | 3%[44.1 µM]
Fc1cccc(Cc2noc(-c3nc(-c4ccccc4F)no3)n2)c1 | -9%
O=C(Nc1ccc2ncnc(N3CCCC3)c2c1)c1ccc(OC(F)(F)F)cc1 | -20%
O=C1CCCCCN1C1CCN(Cc2ccc(OC(F)(F)F)cc2)CC1 | i
O=C(NC[C@H]1OC[C@@H](NC2CCOCC2)[C@@H]1O)c1ccccc1 | 22%[44.1 µM]
CCN(C(=O)c1cc2c(=O)oc3ccccc3c2s1)c1cccc(C(F)(F)F)c1 | -4%
CN1CCCC1CCNc1nccc(-c2cnn(-c3ccc(F)cc3)c2)n1 (stereo unspecified) | 8.9µM*
Cc1ccccc1Nc1c(-c2cccc(Cl)c2)nc2ncccn12 | -3%
N[C@@H](Cc1cnc[nH]1)C(=O)N1CCC2(CC1)Nc1ccccc1NC2=O | 4%
c1cc(-c2cc(-c3ccncc3)c3cncn3c2)cc(N2CCOCC2)c1 | i
CN(C)C1(Cc2cc(-c3ccc(F)cc3)on2)COC1 | 14%[44.1 µM]
COCC(=O)N[C@@H]1CN(Cc2ccccc2F)C[C@H]1CO | -5%
O=C(c1ccccn1)N1CCCC(CN2CCCC2)CC1 (stereo unspecified) | 26%
COc1ccc(CCNC(=O)c2ccc3c(Cl)c4c(nc3c2)CCCC4)c(OC)c1 | -23%
SMILES | Pf Dd2 inh
Cc1noc(C)c1S(=O)(=O)N(CC(=O)Nc1ccc(C(F)(F)F)cc1)c1ccc(C(C)C)cc1 | 11µM*
CCNC(=O)CCc1c(C)nn(-c2cccc(C)c2)c1Oc1ccc(F)cc1F | i
CC(C)(C)c1ccc(C(=O)N[C@H]2CC(C)(C)[C@@H]3C[C@@](C)(O)CC[C@]23CCC(=O)N2CCCC2)cc1 | -18%
c1cc(-c2noc([C@@H]3CCCN3C3CCC3)n2)cc(N2CCOCC2)n1 | i
CCCC(=O)N1Cc2ccccc2CC2(CCN(Cc3ccncc3)C2)C1 (stereo unspecified) | 11µM*
CCNc1nccc(N2CCC(CC(=O)NCCCOC)CC2)n1 | 5%
COCCc1noc([C@@H]2CN(CC(C)C)C[C@H]2CO)n1 | -26%
COCCN1CC(C(=O)NCCOc2ccccc2)CCC1=O (stereo unspecified) | -7%
Cc1nnc(CN(C)Cc2ccccc2OCC(O)CN2CCSCC2)o1 (stereo unspecified) | -22%
O=C(Nc1cccc2ccccc12)O[C@@H]1CO[C@H]2[C@@H]1OC[C@@H]2NC(=S)Nc1ccc(Cl)cc1 | i
Cc1cccc(CNC(=O)c2ccc(Cn3c(SCc4cccc(F)c4)nc4cccnc43)cc2)c1 | i
CC(C)CNC(=O)N1CCC2(CC1)CC(C(=O)N1CCOCC1)N(C)C2 (stereo unspecified) | 6%
CN(Cc1cc(-c2ccccc2)on1)C(=O)c1cn(Cc2ccc(F)cc2)nn1 | 3%
CC1=C(C(=O)Nc2ccc(C)cc2C)C(c2cccs2)n2nc(SCc3cccc(C)c3)nc2N1 (stereo unspecified) | -7%
CC1(C)C(=O)N(Cc2ccccc2F)[C@H]2CN(Cc3ccc4c(c3)CCO4)C[C@H]2[S+]1(=O)[O-] | -1%
Cc1cc(C)c(Cn2c(C3CC(=O)N(c4ccc(F)cc4)C3)nc3ccccc32)c(C)c1 (stereo unspecified) | i
CCc1csc(CNC(=O)c2ccc(N3CCSCC3)nc2)n1 | -23%
Cc1ccc(S(=O)(=O)N2CCCC3(CCC(=O)N(C4CC4)C3)C2)cc1C (stereo unspecified) | 2%
CN(C)c1cccc(NC(=O)Cc2c[nH]c3ncc(-c4cccnc4)cc23)c1 | i
CCOc1ccc(NC(=O)c2oc3ccccc3c2NC(=O)COc2cccc(OC)c2)cc1 | 13%
Cn1nc(-c2ccccc2F)c2cc(C(=O)NCc3cccc(Cl)c3)sc21 | -8%
CC(C)c1ccc(CC(=O)N2CCCc3ncc(C(=O)Nc4ccccc4)cc32)cc1 | -8%[44.1 µM]
O=C(C1CC=CC1)N1CCc2nn(Cc3ccccc3)c(=O)n2CC1 | 20%
C#CCNC(=O)[C@H]1O[C@H](CCN(C)CCN(C)C)CC[C@@H]1O | 11%[44.1 µM]
CC(C)c1cc(C(=O)NCCc2noc(C3CCCO3)n2)nc2ncnn12 (stereo unspecified) | 4%
SMILES | Pf Dd2 inh
COCCNc1ncc(-c2ccc([S+](C)(=O)[O-])cc2)c2c1OCC2 | i
O=C(Cn1ccc(=O)[nH]c1=O)N1CCCC(c2[nH]ncc2-c2ccc(F)cc2)C1 (stereo unspecified) | 8%
Oc1ccc(CCC2CCCCN2Cc2nc(Cc3cccc(F)c3)no2)cc1 (stereo unspecified) | 5µM*
CCOC(=O)C1CCN(C(=O)c2cc3c(n2C)CCN(Cc2ccccc2)C3)CC1 | 1.6µM*
Cn1ncc(N2CCCC(CC(=O)NCCN3CCCCC3)C2)cc1=O (stereo unspecified) | 25%
COCCNC(=O)C1c2ccccc2C(=O)N(CC(C)C)C12CCCCC2 (stereo unspecified) | -13%
Cc1ccc(CCNC(=O)Cn2nc(C)n(CCc3ccccc3)c2=O)o1 | 0%
CN1C(=O)C2(c3ccccc31)N(c1ccc(F)c(Cl)c1)C(=O)CS2(=O)=O (stereo unspecified) | -15%
O=C(NCc1nnc2cc(-c3nc(C4CC4)no3)ccn12)C1CC1 | -24%
COc1ccc(N(C)C(=O)c2c(C)oc3c2CN(Cc2ccc(F)cc2)CC3)cc1 | 13µM*
CC(=O)N1CCC(C(=O)Nc2nc3c(s2)C[C@]2(C)CC[C@@H]4[C@H](OC(=O)[C@H]4C)[C@H]2[C@@H]3C)CC1 | i
COc1ccc(OC)c(CNC(=O)c2ccc3c(c2)c(C)c(C)n3C)c1 | -17%
CCC(CC)NC(=O)CC1CCCN(c2cnn(CC3CC3)c(=O)c2)C1 (stereo unspecified) | 14%
CCOC(=O)c1c(C)[nH]c(C)c1S(=O)(=O)NCC(=O)N1CCN(c2ccccc2F)CC1 | i
CCCOC(=O)N1CCCC2(CCC(=O)N(Cc3ccccc3)C2)C1 (stereo unspecified) | 0%
COc1ccc(-c2nc3c([nH]2)CN(S(=O)(=O)N2CCCC2)CC3)cn1 | -22%

Screens from PubChem BioAssay.
